From the supplement of paper PMC3150612
± gives the standard deviation of the averaged measurements.

How the values were obtained:
Drosophila melanogaster [1] = test: olfactory response index (dipstick assay) (fraction of flies (RI; 1 aversion, 0.5 indifferent, 0 attraction)); higher = stronger aversion to the odorant; details: odorant concentration: 1% v/v, male
Drosophila melanogaster [2] = test: as above; details: odorant concentration: 1% v/v, female
[3] = genotype (tubulin-GAL4 x UAS-RNAi line; control = progenitor): A5
[4] = genotype (tubulin-GAL4 x UAS-RNAi line; control = progenitor): control
[5] = genotype (tubulin-GAL4 x UAS-RNAi line; control = progenitor): obp 18a
[6] = genotype (tubulin-GAL4 x UAS-RNAi line; control = progenitor): obp 22a
[7] = genotype (tubulin-GAL4 x UAS-RNAi line; control = progenitor): obp 28a
[8] = genotype (tubulin-GAL4 x UAS-RNAi line; control = progenitor): obp 56a
[9] = genotype (tubulin-GAL4 x UAS-RNAi line; control = progenitor): obp 56c
[10] = genotype (tubulin-GAL4 x UAS-RNAi line; control = progenitor): obp 56f
[11] = genotype (tubulin-GAL4 x UAS-RNAi line; control = progenitor): obp 57a
[12] = genotype (tubulin-GAL4 x UAS-RNAi line; control = progenitor): obp 57b
[13] = genotype (tubulin-GAL4 x UAS-RNAi line; control = progenitor): obp 58c
[14] = genotype (tubulin-GAL4 x UAS-RNAi line; control = progenitor): obp 59a
[15] = genotype (tubulin-GAL4 x UAS-RNAi line; control = progenitor): obp 83a
[16] = genotype (tubulin-GAL4 x UAS-RNAi line; control = progenitor): obp 83c
[17] = genotype (tubulin-GAL4 x UAS-RNAi line; control = progenitor): obp 93a
[18] = genotype (tubulin-GAL4 x UAS-RNAi line; control = progenitor): obp 99b
[19] = genotype (tubulin-GAL4 x UAS-RNAi line; control = progenitor): obp 56h
[20] = genotype (tubulin-GAL4 x UAS-RNAi line; control = progenitor): obp 58b

Compound | olfactory response index (Drosophila melanogaster [1]; [3]) | olfactory response index (Drosophila melanogaster [1]; [4]) | olfactory response index (Drosophila melanogaster [1]; [5]) | olfactory response index (Drosophila melanogaster [1]; [6]) | olfactory response index (Drosophila melanogaster [1]; [7]) | olfactory response index (Drosophila melanogaster [1]; [8]) | olfactory response index (Drosophila melanogaster [1]; [9]) | olfactory response index (Drosophila melanogaster [1]; [10]) | olfactory response index (Drosophila melanogaster [1]; [11]) | olfactory response index (Drosophila melanogaster [1]; [12]) | olfactory response index (Drosophila melanogaster [1]; [13]) | olfactory response index (Drosophila melanogaster [1]; [14]) | olfactory response index (Drosophila melanogaster [1]; [15]) | olfactory response index (Drosophila melanogaster [1]; [16]) | olfactory response index (Drosophila melanogaster [1]; [17]) | olfactory response index (Drosophila melanogaster [1]; [18]) | olfactory response index (Drosophila melanogaster [1]; [19]) | olfactory response index (Drosophila melanogaster [2]; [3]) | olfactory response index (Drosophila melanogaster [2]; [4]) | olfactory response index (Drosophila melanogaster [2]; [5]) | olfactory response index (Drosophila melanogaster [2]; [6]) | olfactory response index (Drosophila melanogaster [2]; [7]) | olfactory response index (Drosophila melanogaster [2]; [8]) | olfactory response index (Drosophila melanogaster [2]; [9]) | olfactory response index (Drosophila melanogaster [2]; [10]) | olfactory response index (Drosophila melanogaster [2]; [11]) | olfactory response index (Drosophila melanogaster [2]; [12]) | olfactory response index (Drosophila melanogaster [2]; [20]) | olfactory response index (Drosophila melanogaster [2]; [13]) | olfactory response index (Drosophila melanogaster [2]; [14]) | olfactory response index (Drosophila melanogaster [2]; [15]) | olfactory response index (Drosophila melanogaster [2]; [16]) | olfactory response index (Drosophila melanogaster [2]; [17]) | olfactory response index (Drosophila melanogaster [2]; [18]) | olfactory response index (Drosophila melanogaster [2]; [19])
CC(C)=CCC/C(C)=C/CO [geraniol] | 0.228 ± 0.033 | 0.136 ± 0.091 | 0.0872 ± 0.11 | 0.0901 ± 0.081 | 0.177 ± 0.1 | 0.188 ± 0.086 | 0.174 ± 0.038 | 0.175 ± 0.023 | 0.0811 ± 0.02 | 0.0917 ± 0.055 | 0.114 ± 0.049 | 0.441 ± 0.039 | 0.159 ± 0.025 | 0.183 ± 0.099 | 0.412 ± 0.13 | 0.141 ± 0.11 | 0.197 ± 0.18 | 0.71 ± 0.16 | 0.492 ± 0.12 | 0.371 ± 0.15 | 0.367 ± 0.018 | 0.605 ± 0.03 | 0.581 ± 0.099 | 0.295 ± 0.025 | 0.468 ± 0.18 | 0.406 ± 0.12 | 0.504 ± 0.032 | 0.591 ± 0.17 | 0.19 ± 0.12 | 0.565 ± 0.091 | 0.442 ± 0.07 | 0.414 ± 0.034 | 0.593 ± 0.061 | 0.35 ± 0.23 | 0.406 ± 0.18
COC(=O)c1ccccc1O [methyl salicylate] | 0.331 ± 0.2 | 0.13 ± 0.099 | 0.0711 ± 0.077 | 0.179 ± 0.09 | 0.249 ± 0.1 | 0.161 ± 0.056 | 0.181 ± 0.16 | 0.173 ± 0.11 | 0.038 ± 0.036 | 0.193 ± 0.15 | 0.159 ± 0.068 | 0.368 ± 0.047 | 0.225 ± 0.13 | 0.14 ± 0.032 | 0.294 ± 0.18 | 0.108 ± 0.042 | 0.147 ± 0.04 | 0.49 ± 0.19 | 0.558 ± 0.091 | 0.114 ± 0.14 | 0.486 ± 0.086 | 0.384 ± 0.081 | 0.523 ± 0.13 | 0.27 ± 0.14 | 0.295 ± 0.068 | 0.356 ± 0.1 | 0.384 ± 0.23 | 0.287 ± 0.066 | 0.381 ± 0.22 | 0.616 ± 0.093 | 0.454 ± 0.19 | 0.654 ± 0.066 | 0.491 ± 0.02 | 0.308 ± 0.16 | 0.63 ± 0.22
CCCCCC(C)=O [2-heptanone] | 0.365 ± 0.086 | 0.0673 ± 0.066 | 0.32 ± 0.1 | 0.304 ± 0.1 | 0.331 ± 0.084 | 0.185 ± 0.082 | 0.239 ± 0.077 | 0.395 ± 0.14 | 0.214 ± 0.038 | 0.368 ± 0.13 | 0.328 ± 0.063 | 0.444 ± 0.12 | 0.339 ± 0.11 | 0.352 ± 0.13 | 0.345 ± 0.26 | 0.138 ± 0.044 | 0.393 ± 0.17 | 0.49 ± 0.16 | 0.483 ± 0.17 | 0.409 ± 0.092 | 0.417 ± 0.12 | 0.526 ± 0.081 | 0.392 ± 0.12 | 0.494 ± 0.073 | 0.452 ± 0.21 | 0.718 ± 0.062 | 0.571 ± 0.15 | 0.277 ± 0.015 | 0.272 ± 0.051 | 0.598 ± 0.13 | 0.4 ± 0.15 | 0.537 ± 0.17 | 0.443 ± 0.18 | 0.28 ± 0.017 | 0.513 ± 0.22
CCC=O [propanal] | 0.408 ± 0.047 | 0.158 ± 0.045 | 0.029 ± 0.031 | 0.1 ± 0.017 | 0.165 ± 0.13 | 0.111 ± 0.025 | 0.0917 ± 0.11 | 0.119 ± 0.083 | 0.0926 ± 0.076 | 0.254 ± 0.19 | 0.0938 ± 0.037 | 0.498 ± 0.047 | 0.164 ± 0.14 | 0.238 ± 0.095 | 0.289 ± 0.13 | 0.112 ± 0.019 | 0.233 ± 0.08 | 0.637 ± 0.17 | 0.467 ± 0.19 | 0.4 ± 0.18 | 0.583 ± 0.12 | 0.523 ± 0.039 | 0.24 ± 0.21 | 0.479 ± 0.049 | 0.333 ± 0.22 | 0.572 ± 0.086 | 0.66 ± 0.036 | 0.625 ± 0.097 | 0.305 ± 0.24 | 0.611 ± 0.11 | 0.312 ± 0.14 | 0.662 ± 0.086 | 0.688 ± 0.087 | 0.461 ± 0.039 | 0.356 ± 0.19
C=C(C)[C@@H]1CC=C(C)C(=O)C1 [(R)-carvone] | 0.627 ± 0.12 | 0.163 ± 0.067 | 0.206 ± 0.16 | 0.34 ± 0.1 | 0.499 ± 0.09 | 0.396 ± 0.16 | 0.158 ± 0.14 | 0.201 ± 0.076 | 0.207 ± 0.1 | 0.378 ± 0.18 | 0.24 ± 0.096 | 0.541 ± 0.14 | 0.422 ± 0.069 | 0.146 ± 0.12 | 0.472 ± 0.21 | 0.233 ± 0.12 | 0.306 ± 0.22 | 0.747 ± 0.074 | 0.712 ± 0.019 | 0.484 ± 0.18 | 0.5 ± 0.16 | 0.662 ± 0.12 | 0.532 ± 0.2 | 0.712 ± 0.2 | 0.616 ± 0.13 | 0.582 ± 0.15 | 0.685 ± 0.13 | 0.622 ± 0.14 | 0.684 ± 0.077 | 0.711 ± 0.059 | 0.535 ± 0.06 | 0.655 ± 0.11 | 0.708 ± 0.16 | 0.676 ± 0.022 | 0.615 ± 0.14
Cc1cnccn1 [2-methylpyrazine] | 0.457 ± 0.04 | 0.104 ± 0.039 | 0.178 ± 0.049 | 0.155 ± 0.17 | 0.085 ± 0.043 | 0.176 ± 0.094 | 0.293 ± 0.15 | 0.151 ± 0.066 | 0.238 ± 0.096 | 0.261 ± 0.04 | 0.116 ± 0.1 | 0.397 ± 0.041 | 0.305 ± 0.16 | 0.218 ± 0.18 | 0.111 ± 0.044 | 0.1 ± 0.087 | 0.233 ± 0.078 | 0.623 ± 0.14 | 0.415 ± 0.074 | 0.358 ± 0.17 | 0.394 ± 0.084 | 0.527 ± 0.068 | 0.318 ± 0.099 | 0.458 ± 0.14 | 0.674 ± 0.013 | 0.532 ± 0.066 | 0.543 ± 0.082 | 0.159 ± 0.054 | 0.304 ± 0.15 | 0.552 ± 0.3 | 0.478 ± 0.062 | 0.431 ± 0.12 | 0.506 ± 0.13 | 0.381 ± 0.059 | 0.393 ± 0.099
C=C(C)[C@H]1CC=C(C)C(=O)C1 [(S)-carvone] | 0.57 ± 0.068 | 0.456 ± 0.062 | 0.22 ± 0.068 | 0.372 ± 0.058 | 0.384 ± 0.14 | 0.142 ± 0.051 | 0.186 ± 0.057 | 0.525 ± 0.15 | 0.277 ± 0.15 | 0.4861 ± 0.0015 | 0.468 ± 0.1 | 0.657 ± 0.13 | 0.304 ± 0.27 | 0.555 ± 0.19 | 0.382 ± 0.14 | 0.171 ± 0.066 | 0.504 ± 0.17 | 0.729 ± 0.063 | 0.65 ± 0.074 | 0.558 ± 0.053 | 0.775 ± 0.06 | 0.651 ± 0.073 | 0.357 ± 0.1 | 0.678 ± 0.2 | 0.676 ± 0.1 | 0.613 ± 0.085 | 0.73 ± 0.15 | 0.49 ± 0.07 | 0.597 ± 0.064 | 0.739 ± 0.031 | 0.589 ± 0.045 | 0.398 ± 0.079 | 0.715 ± 0.056 | 0.468 ± 0.041 | 0.683 ± 0.086
